Measured values: the supplement of paper PMC10849652
About 7,900 targets were measured; listed, in parts, are those with a hit and a random draw of the rest. About 0.6% of all pairs of compound and target were hits. Values without a mark were called inactive.

Tests used:
Assay in all cases: log2 fold change, soluble protein after heating vs DMSO (PISA); higher = thermal stabilisation; K562 cells, 10 uM, 30 min; active = over 0.2 and 3.5 SD of the protein, either way, in both replicates (recomputed)
bafetinib = compound: Cc1ccc(NC(=O)c2ccc(CN3CC[C@H](N(C)C)C3)c(C(F)(F)F)c2)cc1Nc1nccc(-c2cncnc2)n1 [bafetinib]
Summary of the method: (§1)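 For each measurement, 10 μM compound was applied for 30 min to K562 cells at 2×10^6 cells/mL. Aliquots were heated for 3 min across 48°C-58°C, pooled, and extracted in PBS with 0.5% NP-40 at 4°C; the supernatant after 21,000xg for 90 min was soluble protein. This was quantified by TMTpro 16plex LC-MS/MS with channel sums equalised, and thermal stability was reported relative to control samples from duplicates, on a log2 fold-change scale.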

[1] = compound: Cc1cccc(CC(=O)N2CCc3c2ccc(-c2cn(C)c4ncnc(N)c24)c3F)n1
Summary of the method: as §1

nilotinib = compound: Cc1cn(-c2cc(NC(=O)c3ccc(C)c(Nc4nccc(-c5cccnc5)n4)c3)cc(C(F)(F)F)c2)cn1 [nilotinib]
Summary of the method: as §1

[2] = compound: Cc1nc(Nc2n[nH]c3c2CN(C(=O)N[C@H](CN(C)C)c2ccccc2)C3(C)C)c2sccc2n1
Summary of the method: as §1

dasatinib = compound: Cc1nc(Nc2ncc(C(=O)Nc3c(C)cccc3Cl)s2)cc(N2CCN(CCO)CC2)n1 [dasatinib]
Summary of the method: as §1

[3] = compound: Cc1ncc(-c2ccnc(Nc3ccc(S(C)(=O)=O)cc3)n2)n1C(C)C
Summary of the method: as §1

[4] = compound: Cn1cc(-c2ccc3c(c2)CCN3C(=O)Cc2cccc(C(F)(F)F)c2)c2c(N)ncnc21
Summary of the method: as §1

[5] = compound: Cn1cc(-c2ccc3nnc(C(F)(F)c4ccc5ncccc5c4)n3n2)cn1
Summary of the method: as §1

tipifarnib = compound: Cn1cncc1[C@@](N)(c1ccc(Cl)cc1)c1ccc2c(c1)c(-c1cccc(Cl)c1)cc(=O)n2C [tipifarnib]
Summary of the method: as §1

mubritinib = compound: FC(F)(F)c1ccc(/C=C/c2nc(COc3ccc(CCCCn4ccnn4)cc3)co2)cc1 [mubritinib]
Summary of the method: as §1

TBCD (UniProt Q9BTW9)
log2 fold change (bafetinib): -0.064 | log2 fold change [1]: 0.029 | log2 fold change (nilotinib): -0.101 | log2 fold change [2]: -0.078 | log2 fold change (dasatinib): -0.086 | log2 fold change [3]: -0.025 | log2 fold change [4]: 0.007 | log2 fold change [5]: 0.025 | log2 fold change (tipifarnib): -0.038 | log2 fold change (mubritinib): -0.039

SSR3 isoform 2 (UniProt Q9UNL2)
Sequence of UniProt Q9UNL2 (Q9UNL2 whole entry, looked up): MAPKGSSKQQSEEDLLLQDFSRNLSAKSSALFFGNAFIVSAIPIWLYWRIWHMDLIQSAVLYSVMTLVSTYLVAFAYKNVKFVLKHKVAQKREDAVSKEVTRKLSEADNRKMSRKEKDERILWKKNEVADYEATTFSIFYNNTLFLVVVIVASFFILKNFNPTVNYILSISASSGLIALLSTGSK
log2 fold change (bafetinib): -0.064 | log2 fold change [1]: 0.034 | log2 fold change (nilotinib): -0.006 | log2 fold change [2]: 0.029 | log2 fold change (dasatinib): 0.006 | log2 fold change [3]: -0.047 | log2 fold change [4]: 0.107 | log2 fold change [5]: -0.167 | log2 fold change (tipifarnib): 0.084 | log2 fold change (mubritinib): 0.049

STEAP3 isoform 2 (UniProt Q658P3)
log2 fold change (bafetinib): -0.044 | log2 fold change [1]: 0.058 | log2 fold change (nilotinib): -0.001 | log2 fold change [2]: -0.061 | log2 fold change (dasatinib): -0.028 | log2 fold change [3]: 0.03 | log2 fold change [4]: 0.039 | log2 fold change [5]: 0.11 | log2 fold change (tipifarnib): -0.085 | log2 fold change (mubritinib): -0.034

SNRNP27 (UniProt Q8WVK2)
Sequence of UniProt Q8WVK2 (Q8WVK2 whole entry, looked up): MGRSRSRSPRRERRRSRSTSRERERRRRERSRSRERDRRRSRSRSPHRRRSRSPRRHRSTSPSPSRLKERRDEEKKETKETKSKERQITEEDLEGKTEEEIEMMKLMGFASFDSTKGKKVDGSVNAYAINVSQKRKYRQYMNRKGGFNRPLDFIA
log2 fold change (bafetinib): -0.015 | log2 fold change [1]: -0.079 | log2 fold change (nilotinib): 0.087 | log2 fold change [2]: -0.487 (active) | log2 fold change (dasatinib): 0.045 | log2 fold change [3]: -0.064 | log2 fold change [4]: -0.078 | log2 fold change [5]: 0.031 | log2 fold change (tipifarnib): 0.032 | log2 fold change (mubritinib): 0.059

SRI (UniProt P30626)
Sequence of UniProt P30626 (P30626 whole entry, looked up): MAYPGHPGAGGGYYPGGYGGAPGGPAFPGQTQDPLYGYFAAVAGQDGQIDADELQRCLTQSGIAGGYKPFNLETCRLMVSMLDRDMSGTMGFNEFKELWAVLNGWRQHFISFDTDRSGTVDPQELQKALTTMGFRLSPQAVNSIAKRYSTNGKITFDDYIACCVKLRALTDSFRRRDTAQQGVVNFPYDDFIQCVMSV
log2 fold change (bafetinib): -0.001 | log2 fold change [1]: 0.062 | log2 fold change (nilotinib): 0.017 | log2 fold change [2]: 0.001 | log2 fold change (dasatinib): 0.04 | log2 fold change [3]: -0.036 | log2 fold change [4]: 0.113 | log2 fold change [5]: 0.328 | log2 fold change (tipifarnib): -0.072 | log2 fold change (mubritinib): 0.01

SULT1A1 (UniProt P50225)
log2 fold change (bafetinib): -0.067 | log2 fold change [1]: 0.222 | log2 fold change (nilotinib): -0.072 | log2 fold change [2]: -0.065 | log2 fold change (dasatinib): -0.172 | log2 fold change [3]: -0.002 | log2 fold change [4]: 0.333 (active) | log2 fold change [5]: 0.353 (active) | log2 fold change (tipifarnib): -0.097 | log2 fold change (mubritinib): -0.069

SLC39A11 (UniProt Q8N1S5)
Sequence of UniProt Q8N1S5 (Q8N1S5 whole entry, looked up): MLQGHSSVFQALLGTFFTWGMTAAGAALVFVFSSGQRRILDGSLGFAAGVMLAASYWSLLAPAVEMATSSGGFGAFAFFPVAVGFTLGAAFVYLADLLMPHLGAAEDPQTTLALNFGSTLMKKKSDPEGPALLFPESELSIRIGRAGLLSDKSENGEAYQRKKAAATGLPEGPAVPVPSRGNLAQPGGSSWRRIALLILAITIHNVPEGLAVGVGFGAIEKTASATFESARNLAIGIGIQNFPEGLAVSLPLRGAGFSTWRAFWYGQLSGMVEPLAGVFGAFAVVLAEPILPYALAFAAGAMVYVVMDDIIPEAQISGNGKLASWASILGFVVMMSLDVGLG
log2 fold change (bafetinib): -0.13 | log2 fold change [1]: -0.043 | log2 fold change (nilotinib): -0.028 | log2 fold change [2]: 0.001 | log2 fold change (dasatinib): 0.058 | log2 fold change [3]: 0.248 | log2 fold change [4]: 0.128 | log2 fold change [5]: 0.002 | log2 fold change (tipifarnib): 0.048 | log2 fold change (mubritinib): -0.005

SPCS2 (UniProt Q15005)
Sequence of UniProt Q15005 (Q15005 whole entry, looked up): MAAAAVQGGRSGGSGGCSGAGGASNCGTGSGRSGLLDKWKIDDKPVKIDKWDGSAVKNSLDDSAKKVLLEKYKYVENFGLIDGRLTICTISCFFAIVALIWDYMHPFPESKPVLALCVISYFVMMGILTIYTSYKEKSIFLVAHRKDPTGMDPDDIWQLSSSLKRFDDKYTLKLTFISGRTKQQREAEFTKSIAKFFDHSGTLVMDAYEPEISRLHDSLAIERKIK
log2 fold change (bafetinib): -0.057 | log2 fold change [1]: 0.003 | log2 fold change (nilotinib): 0.014 | log2 fold change [2]: -0.034 | log2 fold change (dasatinib): 0 | log2 fold change [3]: 0 | log2 fold change [4]: 0.053 | log2 fold change [5]: 0.025 | log2 fold change (tipifarnib): -0.035 | log2 fold change (mubritinib): 0.037

TARS2 (UniProt Q9BW92)
log2 fold change (bafetinib): -0.081 | log2 fold change [1]: 0.114 | log2 fold change (nilotinib): -0.094 | log2 fold change [2]: -0.003 | log2 fold change (dasatinib): -0.055 | log2 fold change [3]: 0 | log2 fold change [4]: 0.084 | log2 fold change [5]: 0.022 | log2 fold change (tipifarnib): -0.119 | log2 fold change (mubritinib): 0.013

TLK1 (UniProt Q9UKI8)
Sequence of UniProt Q9UKI8 (Q9UKI8 whole entry, looked up): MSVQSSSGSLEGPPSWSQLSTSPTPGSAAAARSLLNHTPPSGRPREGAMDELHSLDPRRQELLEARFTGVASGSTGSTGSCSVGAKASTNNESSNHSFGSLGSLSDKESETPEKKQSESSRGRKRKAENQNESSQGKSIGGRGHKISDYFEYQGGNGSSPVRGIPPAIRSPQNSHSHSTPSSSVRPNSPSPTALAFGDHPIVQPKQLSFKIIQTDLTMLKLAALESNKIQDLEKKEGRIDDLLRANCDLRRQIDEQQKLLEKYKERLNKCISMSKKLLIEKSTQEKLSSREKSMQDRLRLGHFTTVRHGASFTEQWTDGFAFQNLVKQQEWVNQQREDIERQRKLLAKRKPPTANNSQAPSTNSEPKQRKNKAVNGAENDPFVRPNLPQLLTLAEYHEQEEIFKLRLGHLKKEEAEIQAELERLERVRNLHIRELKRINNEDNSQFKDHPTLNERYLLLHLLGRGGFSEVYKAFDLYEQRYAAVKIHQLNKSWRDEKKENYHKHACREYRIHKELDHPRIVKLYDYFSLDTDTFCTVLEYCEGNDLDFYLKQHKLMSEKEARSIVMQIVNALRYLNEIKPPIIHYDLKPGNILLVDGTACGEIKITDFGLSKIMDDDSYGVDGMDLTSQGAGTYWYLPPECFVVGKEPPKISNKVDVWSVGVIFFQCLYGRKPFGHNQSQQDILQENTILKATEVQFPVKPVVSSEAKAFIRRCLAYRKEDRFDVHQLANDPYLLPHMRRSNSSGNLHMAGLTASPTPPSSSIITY
log2 fold change (bafetinib): -0.071 | log2 fold change [1]: 0 | log2 fold change (nilotinib): -0.073 | log2 fold change [2]: -0.399 (active) | log2 fold change (dasatinib): -0.028 | log2 fold change [3]: 0.007 | log2 fold change [4]: 0.06 | log2 fold change [5]: 0.026 | log2 fold change (tipifarnib): 0.01 | log2 fold change (mubritinib): 0.011

TK1 (UniProt P04183)
Sequence of UniProt P04183 (P04183 whole entry, looked up): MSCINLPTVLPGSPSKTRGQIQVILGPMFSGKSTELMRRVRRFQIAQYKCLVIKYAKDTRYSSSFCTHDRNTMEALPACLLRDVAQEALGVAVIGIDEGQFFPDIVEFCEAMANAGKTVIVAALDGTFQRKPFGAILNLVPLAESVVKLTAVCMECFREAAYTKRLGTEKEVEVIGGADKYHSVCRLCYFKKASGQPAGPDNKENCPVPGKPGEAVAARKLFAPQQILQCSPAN
log2 fold change (bafetinib): -0.04 | log2 fold change [1]: -0.028 | log2 fold change (nilotinib): -0.002 | log2 fold change [2]: 0.028 | log2 fold change (dasatinib): 0.032 | log2 fold change [3]: -0.036 | log2 fold change [4]: 0.015 | log2 fold change [5]: 0 | log2 fold change (tipifarnib): 0 | log2 fold change (mubritinib): 0.056

STK4 (UniProt Q13043)
Sequence of UniProt Q13043 (Q13043 whole entry, looked up): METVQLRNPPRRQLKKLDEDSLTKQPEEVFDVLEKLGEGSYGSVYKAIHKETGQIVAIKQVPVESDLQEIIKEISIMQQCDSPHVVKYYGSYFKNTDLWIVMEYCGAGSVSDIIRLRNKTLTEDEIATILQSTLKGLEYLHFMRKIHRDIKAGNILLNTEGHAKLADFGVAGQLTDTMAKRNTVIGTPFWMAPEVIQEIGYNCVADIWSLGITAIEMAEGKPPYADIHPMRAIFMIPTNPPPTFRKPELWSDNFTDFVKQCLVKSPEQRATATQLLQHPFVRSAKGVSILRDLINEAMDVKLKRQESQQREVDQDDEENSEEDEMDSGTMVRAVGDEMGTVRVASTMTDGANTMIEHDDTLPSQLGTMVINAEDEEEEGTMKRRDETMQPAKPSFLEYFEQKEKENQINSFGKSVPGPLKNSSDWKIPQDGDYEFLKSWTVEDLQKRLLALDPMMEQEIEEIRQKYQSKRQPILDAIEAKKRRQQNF
log2 fold change (bafetinib): -0.053 | log2 fold change [1]: -0.027 | log2 fold change (nilotinib): -0.003 | log2 fold change [2]: 0.143 | log2 fold change (dasatinib): -0.052 | log2 fold change [3]: -0.016 | log2 fold change [4]: 0.005 | log2 fold change [5]: 0 | log2 fold change (tipifarnib): 0.039 | log2 fold change (mubritinib): -0.028

SLK isoform 2 (UniProt Q9H2G2)
Sequence of UniProt Q9H2G2 (Q9H2G2 whole entry, looked up): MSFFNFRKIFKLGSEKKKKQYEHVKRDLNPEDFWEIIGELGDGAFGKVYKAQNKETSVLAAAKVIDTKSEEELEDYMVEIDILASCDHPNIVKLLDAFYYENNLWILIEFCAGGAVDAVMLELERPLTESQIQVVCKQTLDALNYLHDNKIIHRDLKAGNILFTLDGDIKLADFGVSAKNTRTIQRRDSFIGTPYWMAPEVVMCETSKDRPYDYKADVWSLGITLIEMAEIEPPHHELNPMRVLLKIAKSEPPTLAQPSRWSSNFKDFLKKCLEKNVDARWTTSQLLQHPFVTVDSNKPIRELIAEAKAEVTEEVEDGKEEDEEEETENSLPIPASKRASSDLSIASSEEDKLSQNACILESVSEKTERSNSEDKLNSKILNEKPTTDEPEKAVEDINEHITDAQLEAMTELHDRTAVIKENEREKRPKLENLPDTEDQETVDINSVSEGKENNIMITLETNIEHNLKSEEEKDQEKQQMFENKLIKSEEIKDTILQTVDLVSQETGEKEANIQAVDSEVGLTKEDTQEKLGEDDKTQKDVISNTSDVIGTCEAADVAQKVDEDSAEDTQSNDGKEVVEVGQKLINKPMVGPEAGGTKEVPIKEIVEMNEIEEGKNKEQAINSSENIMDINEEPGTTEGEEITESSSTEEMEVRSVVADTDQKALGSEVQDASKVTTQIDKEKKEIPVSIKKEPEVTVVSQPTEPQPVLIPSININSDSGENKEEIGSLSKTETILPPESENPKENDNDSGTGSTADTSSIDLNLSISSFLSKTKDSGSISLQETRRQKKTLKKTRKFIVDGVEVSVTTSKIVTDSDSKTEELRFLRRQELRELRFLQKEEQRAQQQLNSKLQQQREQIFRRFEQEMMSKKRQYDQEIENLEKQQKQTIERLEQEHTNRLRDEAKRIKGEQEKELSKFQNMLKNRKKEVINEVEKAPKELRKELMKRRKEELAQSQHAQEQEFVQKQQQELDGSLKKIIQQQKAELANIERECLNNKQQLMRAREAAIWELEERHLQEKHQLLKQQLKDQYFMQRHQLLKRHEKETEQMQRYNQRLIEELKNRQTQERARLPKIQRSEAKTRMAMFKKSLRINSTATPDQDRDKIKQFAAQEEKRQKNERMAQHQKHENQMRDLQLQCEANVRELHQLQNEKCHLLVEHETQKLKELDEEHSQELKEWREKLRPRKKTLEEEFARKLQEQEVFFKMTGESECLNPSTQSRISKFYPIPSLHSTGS
log2 fold change (bafetinib): -0.032 | log2 fold change [1]: -0.076 | log2 fold change (nilotinib): -0.041 | log2 fold change [2]: -0.169 | log2 fold change (dasatinib): -0.085 | log2 fold change [3]: 0.015 | log2 fold change [4]: -0.289 (active) | log2 fold change [5]: 0.004 | log2 fold change (tipifarnib): -0.018 | log2 fold change (mubritinib): 0.026

SNX11 (UniProt Q9Y5W9)
Sequence of UniProt Q9Y5W9 (Q9Y5W9 whole entry, looked up): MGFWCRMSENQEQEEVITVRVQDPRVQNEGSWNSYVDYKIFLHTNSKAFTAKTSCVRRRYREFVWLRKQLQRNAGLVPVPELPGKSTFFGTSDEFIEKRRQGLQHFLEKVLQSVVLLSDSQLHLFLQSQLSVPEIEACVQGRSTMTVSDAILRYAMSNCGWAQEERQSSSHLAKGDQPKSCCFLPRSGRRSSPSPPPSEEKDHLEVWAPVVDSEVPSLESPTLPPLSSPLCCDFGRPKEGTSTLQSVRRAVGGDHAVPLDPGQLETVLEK
log2 fold change (bafetinib): -0.259 | log2 fold change [1]: 0.081 | log2 fold change (nilotinib): -0.033 | log2 fold change [2]: -0.108 | log2 fold change (dasatinib): -0.022 | log2 fold change [3]: -0.44 (active) | log2 fold change [4]: 0.077 | log2 fold change [5]: 0.002 | log2 fold change (tipifarnib): 0.178 | log2 fold change (mubritinib): -0.015

SORT1 (UniProt Q99523)
Sequence of UniProt Q99523 (Q99523 whole entry, looked up): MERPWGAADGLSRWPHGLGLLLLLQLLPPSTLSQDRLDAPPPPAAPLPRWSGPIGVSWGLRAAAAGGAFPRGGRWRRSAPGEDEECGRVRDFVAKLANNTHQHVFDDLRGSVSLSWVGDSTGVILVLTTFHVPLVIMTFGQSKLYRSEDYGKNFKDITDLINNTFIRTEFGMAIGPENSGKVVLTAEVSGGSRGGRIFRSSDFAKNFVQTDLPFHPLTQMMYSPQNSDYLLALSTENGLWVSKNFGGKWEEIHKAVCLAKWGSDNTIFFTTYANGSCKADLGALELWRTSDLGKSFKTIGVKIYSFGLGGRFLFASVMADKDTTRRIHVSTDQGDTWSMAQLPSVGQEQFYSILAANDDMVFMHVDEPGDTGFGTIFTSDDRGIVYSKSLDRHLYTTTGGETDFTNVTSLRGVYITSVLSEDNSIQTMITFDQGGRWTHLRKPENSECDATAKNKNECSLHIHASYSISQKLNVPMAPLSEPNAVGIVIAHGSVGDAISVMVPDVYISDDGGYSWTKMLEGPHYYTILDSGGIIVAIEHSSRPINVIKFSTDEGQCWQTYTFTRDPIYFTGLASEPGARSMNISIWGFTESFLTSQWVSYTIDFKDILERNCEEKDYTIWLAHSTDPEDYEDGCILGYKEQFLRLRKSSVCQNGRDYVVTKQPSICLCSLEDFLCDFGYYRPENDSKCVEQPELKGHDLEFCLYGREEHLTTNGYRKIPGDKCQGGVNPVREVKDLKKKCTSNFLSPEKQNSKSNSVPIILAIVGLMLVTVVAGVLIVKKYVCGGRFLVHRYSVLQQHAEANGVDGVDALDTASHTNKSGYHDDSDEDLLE
log2 fold change (bafetinib): -0.494 (active) | log2 fold change [1]: -0.011 | log2 fold change (nilotinib): 0.041 | log2 fold change [2]: -0.023 | log2 fold change (dasatinib): 0.02 | log2 fold change [3]: -0.122 | log2 fold change [4]: 0.018 | log2 fold change [5]: -0.026 | log2 fold change (tipifarnib): 0.076 | log2 fold change (mubritinib): 0.045
